Assay outcomes: PubChem, NMMLSC
Bead autofluor: compound fluorescence in toxin protease inhibitor counterscreen; compound autofluorescence counterscreen, microsphere flow cytometry; stronger effect = higher value; fluorescence intensity (no concentration beside the values); 3.1% of 360,000 active; AID 624483; in the data active = fluorescence intensity above about 16000; inconclusive = no clear call, values can overlap the other calls
Anthrax LF inh2: Bacillus anthracis LF protease inhibitors, primary screen, biochemical, multiplex microsphere, MLPCN library. Lethal factor (Bacillus anthracis), P15917. multiplex microsphere protease cleavage assay. inhibition, % at 10 µM. 0.12% of 360,000 active. AID 588501, 2011; note: plate controls were buffer without enzyme for full effect and enzyme alone for no effect
BoNT-F LC inh: BoNT/F light chain protease inhibitors, primary screen, biochemical, flow cytometry, MLPCN library. Botulinum neurotoxin type F light chain protease (Clostridium botulinum). Multiplex microsphere protease cleavage assay. inhibition, % at 10 µM. 0.22% of 360,000 active. AID 588497, 2011; in the data active = inhibition above about 35%, passing the limit was not always enough; inconclusive = no clear call, values can overlap the other calls; note: plate controls were buffer without enzyme for full effect and enzyme alone for no effect
BoNT-A LC inh2: BoNT/A light chain protease inhibitors, primary screen, biochemical, flow cytometry, MLPCN library. Botulinum neurotoxin type A light chain protease (Clostridium botulinum A str. ATCC 3502). multiplex microsphere protease substrate cleavage. inhibition, % at 10 µM. 0.17% of 360,000 active. AID 588499, 2011; note: plate controls were buffer without enzyme for full effect and enzyme alone for no effect
The depositor's hits bear a star; ? = inconclusive. A selection: hits, their analogues and other compounds. The true share with any hit is near 3.5%. Cut-off read from the data, not from the text of the source, unless noted: active = inhibition above about 30%; inconclusive = no clear call, values can overlap the other calls; inactive = below that.

SMILES	Bead autofluor	Anthrax LF inh2	BoNT-F LC inh	BoNT-A LC inh2
CCn1cc(C(=O)c2cccs2)c2ccccc21	16945*	-9	-4	-4
CC(C)C[C@@H](CN)NC(=O)c1nc[nH]c1C(=O)N[C@@H](C)C(=O)CNC[C@H](C)NC(=O)c1nc[nH]c1C(=O)N[C@@H](C)C(=O)O	3849	1	-3	0
COc1ccc2c(c1)c(=O)oc1cc(OCC(=O)N3CCC(C)CC3)ccc12	20779*	2	11	5
Cc1ccc(C)c(-c2cc(C(=O)Nc3nccs3)c3ccccc3n2)c1	24181*	2	-5	-1
Cc1cc(NC(=O)c2ccco2)ccc1NC(=O)c1ccco1	5831	0	7	0
COc1cccc(-c2csc(N3CCN(S(=O)(=O)c4ccc(F)cc4)CC3)n2)c1	21656*	-7	1	2
COc1cc(C(=O)OCC(=O)Nc2ccc(F)cc2F)cc(OC)c1OC	20961*	-10	-4	?
CC1(C)CC(CCC(=O)Nc2ccc(S(N)(=O)=O)cc2)C(=O)O1 (centres undefined)	22673*	-2	-3	?
Cn1c(=O)c2c(nc(CN3CCN(Cc4ccccc4)CC3)n2Cc2ccc(F)cc2)n(C)c1=O	6409	-1	5	0
COC(=O)c1ccc(NS(=O)(=O)c2cccc3cccnc23)cc1	18372*	0	8	4
CCc1cccc(N(CC(=O)NC2CCCCC2)C(=O)c2csnn2)c1	3767	8	10	-1
O=C(NCc1ccc(-n2cccc2)cc1)c1cccc(F)c1	4334	-1	4	0
Cc1ccc([N+](=O)[O-])cc1-c1[nH]c(-c2ccc(O)c(O)c2)nc1-c1ccccc1	16205*	-9	-6	0
COc1ccccc1N1CCN(C(=O)CSc2ncccc2-c2nc3ccccc3[nH]2)CC1	21668*	5	-1	4
CN1CCN(NC(=O)CN2C(=O)/C(=C/c3ccccc3Cl)SC2=S)CC1	16697*	-4	-6	-1
COc1cc2c(C(=O)N3CCN(C)CC3)c(C)oc2cc1Br	19992*	0	0	0
C(=C\c1ccccc1)/CN1CCN(c2ncnc3c2oc2ccccc23)CC1	17552*	-5	-2	?
O=C(c1ccc2c(c1)OCCO2)C1CCN(S(=O)(=O)c2ccccc2F)CC1	23887*	-7	-1	?
CCOC(=O)c1cn(CC)c2ccc(S(=O)(=O)N3CCC(C)CC3)cc2c1=O	11762	-3	-13	0
COc1cc2c(cc1OC)CN(S(=O)(=O)c1ccccc1F)CC2	4056	8	3	1
CCOC(=O)Cc1csc(NC(=O)COc2ccc(C)cc2)n1	4062	0	-4	-1
Cn1ccnc1SCC(=O)Nc1cc(C(F)(F)F)ccc1N1CCOCC1	16282*	-1	1	?
O=C(NCc1ccccc1)c1c[nH]c2cc3c(cc2c1=O)OCCO3	16706*	-4	0	-1
O=C(Nc1ccc(N2CCOCC2)nc1)c1ccc(F)cc1	22364*	-1	-1	0
CN(C)CCN1C(=O)c2oc3ccccc3c(=O)c2C1c1cccc(Br)c1 (centres undefined)	11184	-1	2	-1
SMILES	Bead autofluor	Anthrax LF inh2	BoNT-F LC inh	BoNT-A LC inh2
CCC(Oc1ccc(C)cc1)C(=O)Nc1ccc2c(c1)n(C)c(=O)n2C (centres undefined)	3913	-2	?	0
COc1ccc(C)cc1S(=O)(=O)NC(C)c1cnn(-c2ccccn2)c1C (centres undefined)	5238	-1	4	2
COCCNC(=O)c1ccc(N2CC3CC(C2)c2cccc(=O)n2C3)c(NC(=O)c2ccccc2Cl)c1 (centres undefined)	3732	-7	4	0
COc1ccc(NC(=O)CCNS(=O)(=O)c2ccc(Cl)c([N+](=O)[O-])c2)cc1S(N)(=O)=O	3172	-1	-7	-2
COc1ccc(-c2nc(SCC(=O)NC3CCCCC3)n[nH]2)cc1	5316	0	-7	2
CC(=O)OC[C@@H]1CN(Cc2ccccc2)C[C@H](n2cnc3c(NC4CCCC4)ncnc32)O1	4544	1	-9	-1
COc1ccccc1N1CCN(S(=O)(=O)c2ccc(Br)s2)CC1	22653*	-3	-2	2
CC(C)NC(=O)Cn1nc(C(F)(F)F)c2c1CCC2	?	2	3	0
Nc1c(C(=O)Nc2ccccc2)c2nc3ccccc3nc2n1-c1ccc(O)cc1	3114	3	2	2
NS(=O)(=O)c1ccc(NC(=O)CSc2nc3c(cnn3-c3ccccn3)c(=O)[nH]2)cc1	6269	0	-2	1
C=CCn1c(SCC(=O)c2cc(C)n(C(C)COC)c2C)nc2sc(C)c(C)c2c1=O (centres undefined)	19713*	-18	4	?
CC1CCC2C(=O)N(c3cccc(C(=O)Nc4ccccc4Cl)c3)C(=O)C2C1 (centres undefined)	4963	-2	8	2
CCC1(C)Cc2c(sc3nnn(Cc4ccccc4Cl)c(=O)c23)CO1 (centres undefined)	20244*	4	-3	0
CCOC(=O)c1snc2c(=O)[nH]cnc12	18607*	-4	-13	-7
Cc1ccc(OCC2Cn3c(nc4c3c(=O)[nH]c(=O)n4C)O2)cc1 (centres undefined)	20012*	-2	3	2
O=C(CN1CCC(C(=O)c2ccc(F)cc2)CC1)Nc1ccccc1	19525*	0	-1	1
Cc1[nH]n(-c2ccccc2)c(=O)c1N=Nc1cccc([N+](=O)[O-])c1	4038	-8	42*	-2
Cc1cc(C)cc(NC(=O)CSc2nnc(Cc3cccn3C)n2-c2ccc(F)cc2)c1	5446	-6	-5	0
CCOC(=O)c1cnn(-c2nc(-c3cccc(F)c3)cs2)c1C(F)(F)F	19380*	-3	-2	2
CN(C)CCCN1C(=O)c2oc3ccccc3c(=O)c2C1c1cccs1 (centres undefined)	18317*	-9	7	8
Cc1c(NC(=O)c2ccccc2)c(=O)n(-c2ccccc2)n1C	3241	3	2	0
O=C(Cn1c(Cn2c(-c3cnccn3)nc3ccccc32)nc2ccccc21)c1ccc(OC(F)(F)F)cc1	5741	0	6	0
O=C(c1cncs1)N1CCCC(CNS(=O)(=O)c2cccs2)C1 (centres undefined)	3862	3	0	1
CCOC(=O)CNC(=O)N1CCCC(Cc2ccccc2)(C(=O)OCC)C1 (centres undefined)	3809	12	?	-3
O=C(OCc1ccccc1)C1CCCN1C(=O)c1ccccc1[N+](=O)[O-] (centres undefined)	20292*	-1	1	?
SMILES	Bead autofluor	Anthrax LF inh2	BoNT-F LC inh	BoNT-A LC inh2
COc1cc(CNCCCN2CCOCC2)cc(Br)c1OCC(=O)N1CCCCC1	18727*	3	13	10
Cn1c(C(=O)Nc2ccc3c(c2)OCO3)cc2c(=O)n(C)c3ccccc3c21	5868	-3	-4	0
CC(C)n1nnnc1-c1cccc(Cl)c1	17953*	-20	8	7
COc1ccc(CNc2nc3nc(C)c(Cl)c(=O)n3[nH]2)cc1	4249	-2	-4	0
Cc1ccc(NC(=S)NNC(=O)c2ccco2)cc1	21506*	0	2	2
COc1ccc(C)cc1NC(=O)CNC(=O)c1sc2ccccc2c1Cl	4915	-2	?	-1
